According to the supplement of paper PMC10849652:
The full data set covers some 8,800 targets. This sample favours those with a hit. About 0.5% of all pairs of compound and target were hits.

Legend:
Assay in all cases: log2 fold change, soluble protein after heating vs DMSO (PISA); higher = thermal stabilisation; K562 lysate, 10 uM; active = over 0.2 and 3.5 SD of the protein, either way, in both replicates (recomputed)
[1] = compound: CS(=O)(=O)CCNCc1ccc(-c2ccc3ncnc(Nc4ccc(OCc5cccc(F)c5)c(Cl)c4)c3c2)o1 [lapatinib]
In short: (§1)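 A 30 min treatment with 10 μM compound was applied to crude K562 extract at 1 mg/mL protein in PBS pH 7.4 with 1 mM MgCl2. Heating for 3 min spanned 48°C-58°C, after which aliquots were pooled, adjusted to 0.5% NP-40 at 4°C and spun at 21,000xg for 90 min. TMTpro 16plex LC-MS/MS of the supernatant, with channel sums equalised, gave values recorded as log-two fold change in thermal stability against solvent controls, from duplicates.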

[2] = compound: CS(=O)(=O)N1CCN(Cc2cc3nc(-c4cccc5[nH]ncc45)nc(N4CCOCC4)c3s2)CC1 [pictilisib]
In short: as §1

[3] = compound: C[C@@H](Oc1cc(-c2cnn(C3CCNCC3)c2)cnc1N)c1c(Cl)ccc(F)c1Cl [crizotinib]
In short: as §1

[4] = compound: C[C@H](C1=CC=C(C=C1)C(=O)NC2=C3C=CNC3=NC=C2)N
In short: as §1

[5] = compound: C[C@H](Nc1ncnc2nc[nH]c12)c1cc2cccc(Cl)c2c(=O)n1-c1ccccc1 [duvelisib]
In short: as §1

[6] = compound: Cc1cc(Nc2cc(CN3CCOCC3)c3nc(C)c(Cc4ccc(Cl)cc4F)n3n2)n[nH]1 [gandotinib]
In short: as §1

[7] = compound: Cc1cc(Nc2cc(N3CCN(C)CC3)nc(Sc3ccc(NC(=O)C4CC4)cc3)n2)n[nH]1 [tozasertib]
In short: as §1

[8] = compound: Cc1ccc(-n2nc(C(C)(C)C)cc2NC(=O)Nc2ccc(OCCN3CCOCC3)c3ccccc23)cc1 [doramapimod]
In short: as §1

[9] = compound: Cc1ccc(NC(=O)c2ccc(CN3CC[C@H](N(C)C)C3)c(C(F)(F)F)c2)cc1Nc1nccc(-c2cncnc2)n1 [bafetinib]
In short: as §1

[10] = compound: Cc1cccc(CC(=O)N2CCc3c2ccc(-c2cn(C)c4ncnc(N)c24)c3F)n1
In short: as §1

Measured: log2 fold change

NOC2L (UniProt Q9Y3T9)
inactive: [1] -0.049 | [2] -0.012 | [3] -0.077 | [4] -0.004 | [5] -0.074 | [6] -0.037 | [7] -0.015 | [8] 0.03 | [9] -0.137 | [10] 0.09

OLA1 (UniProt Q9NTK5)
Sequence of UniProt Q9NTK5 (Q9NTK5 whole entry, looked up): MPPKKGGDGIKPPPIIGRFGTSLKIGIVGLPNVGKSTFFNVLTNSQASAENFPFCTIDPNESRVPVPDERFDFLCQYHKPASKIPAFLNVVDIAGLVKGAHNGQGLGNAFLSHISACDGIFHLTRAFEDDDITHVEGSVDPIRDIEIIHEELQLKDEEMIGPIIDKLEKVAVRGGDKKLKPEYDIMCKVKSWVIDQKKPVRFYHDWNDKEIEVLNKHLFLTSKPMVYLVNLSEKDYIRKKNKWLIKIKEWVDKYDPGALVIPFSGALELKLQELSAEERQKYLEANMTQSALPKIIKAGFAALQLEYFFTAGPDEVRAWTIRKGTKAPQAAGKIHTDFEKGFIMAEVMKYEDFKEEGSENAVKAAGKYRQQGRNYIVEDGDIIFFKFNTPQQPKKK
inactive: [1] -0.009 | [2] 0.013 | [3] -0.005 | [4] -0.088 | [5] 0.007 | [6] -0.035 | [7] 0.025 | [8] 0.018 | [9] 0.024 | [10] 0.052

NCK1 (UniProt P16333)
inactive: [1] 0.025 | [2] 0 | [3] -0.024 | [4] 0.065 | [5] 0.014 | [6] -0.051 | [7] 0.005 | [8] 0.03 | [9] -0.033 | [10] -0.024

NOA1 (UniProt Q8NC60)
Sequence of UniProt Q8NC60 (Q8NC60 whole entry, looked up): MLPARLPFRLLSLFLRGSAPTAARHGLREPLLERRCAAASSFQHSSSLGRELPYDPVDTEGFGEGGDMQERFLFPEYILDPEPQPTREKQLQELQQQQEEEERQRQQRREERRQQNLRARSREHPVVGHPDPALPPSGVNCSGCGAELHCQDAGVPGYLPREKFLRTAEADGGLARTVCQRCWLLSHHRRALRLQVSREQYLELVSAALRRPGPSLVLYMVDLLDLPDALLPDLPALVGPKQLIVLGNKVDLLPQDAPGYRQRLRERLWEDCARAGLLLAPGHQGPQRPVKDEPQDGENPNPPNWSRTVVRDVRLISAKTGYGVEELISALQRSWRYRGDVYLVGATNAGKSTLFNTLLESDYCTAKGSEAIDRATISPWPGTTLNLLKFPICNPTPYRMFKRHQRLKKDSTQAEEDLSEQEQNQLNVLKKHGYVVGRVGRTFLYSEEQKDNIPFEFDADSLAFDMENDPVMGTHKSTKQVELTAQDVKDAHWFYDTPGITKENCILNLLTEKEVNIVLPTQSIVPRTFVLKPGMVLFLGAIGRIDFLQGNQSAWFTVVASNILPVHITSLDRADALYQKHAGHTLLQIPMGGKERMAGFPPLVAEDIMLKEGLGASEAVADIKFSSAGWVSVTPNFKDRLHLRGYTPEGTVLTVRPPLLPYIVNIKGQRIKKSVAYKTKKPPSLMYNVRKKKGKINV
inactive: [1] -0.043 | [2] 0.032 | [3] -0.052 | [4] -0.282 | [5] 0.014 | [6] 0.039 | [7] -0.034 | [8] 0.021 | [9] -0.221 | [10] 0.167

NFKBIB (UniProt Q15653)
Sequence of UniProt Q15653 (Q15653 whole entry, looked up): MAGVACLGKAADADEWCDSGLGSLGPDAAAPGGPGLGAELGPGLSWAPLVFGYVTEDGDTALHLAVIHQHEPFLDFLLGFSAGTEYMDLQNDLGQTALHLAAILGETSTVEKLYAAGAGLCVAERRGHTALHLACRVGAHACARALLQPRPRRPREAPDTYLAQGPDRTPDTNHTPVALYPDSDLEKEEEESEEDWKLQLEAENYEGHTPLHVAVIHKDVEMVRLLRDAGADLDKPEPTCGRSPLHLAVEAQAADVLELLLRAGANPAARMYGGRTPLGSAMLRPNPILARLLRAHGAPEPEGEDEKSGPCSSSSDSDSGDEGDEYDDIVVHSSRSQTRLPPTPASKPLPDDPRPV
active: [4] -0.36
inactive: [1] 0.093 | [2] -0.011 | [3] -0.055 | [5] 0.004 | [6] 0.095 | [7] -0.024 | [8] 0.024 | [9] -0.049 | [10] 0.127

NUP210 (UniProt Q8TEM1)
inactive: [1] -0.074 | [2] -0.076 | [3] -0.028 | [4] -0.034 | [5] 0.013 | [6] -0.08 | [7] -0.012 | [8] -0.017 | [9] -0.007 | [10] 0.044

NCAPG (UniProt Q9BPX3)
Sequence of UniProt Q9BPX3 (Q9BPX3 whole entry, looked up): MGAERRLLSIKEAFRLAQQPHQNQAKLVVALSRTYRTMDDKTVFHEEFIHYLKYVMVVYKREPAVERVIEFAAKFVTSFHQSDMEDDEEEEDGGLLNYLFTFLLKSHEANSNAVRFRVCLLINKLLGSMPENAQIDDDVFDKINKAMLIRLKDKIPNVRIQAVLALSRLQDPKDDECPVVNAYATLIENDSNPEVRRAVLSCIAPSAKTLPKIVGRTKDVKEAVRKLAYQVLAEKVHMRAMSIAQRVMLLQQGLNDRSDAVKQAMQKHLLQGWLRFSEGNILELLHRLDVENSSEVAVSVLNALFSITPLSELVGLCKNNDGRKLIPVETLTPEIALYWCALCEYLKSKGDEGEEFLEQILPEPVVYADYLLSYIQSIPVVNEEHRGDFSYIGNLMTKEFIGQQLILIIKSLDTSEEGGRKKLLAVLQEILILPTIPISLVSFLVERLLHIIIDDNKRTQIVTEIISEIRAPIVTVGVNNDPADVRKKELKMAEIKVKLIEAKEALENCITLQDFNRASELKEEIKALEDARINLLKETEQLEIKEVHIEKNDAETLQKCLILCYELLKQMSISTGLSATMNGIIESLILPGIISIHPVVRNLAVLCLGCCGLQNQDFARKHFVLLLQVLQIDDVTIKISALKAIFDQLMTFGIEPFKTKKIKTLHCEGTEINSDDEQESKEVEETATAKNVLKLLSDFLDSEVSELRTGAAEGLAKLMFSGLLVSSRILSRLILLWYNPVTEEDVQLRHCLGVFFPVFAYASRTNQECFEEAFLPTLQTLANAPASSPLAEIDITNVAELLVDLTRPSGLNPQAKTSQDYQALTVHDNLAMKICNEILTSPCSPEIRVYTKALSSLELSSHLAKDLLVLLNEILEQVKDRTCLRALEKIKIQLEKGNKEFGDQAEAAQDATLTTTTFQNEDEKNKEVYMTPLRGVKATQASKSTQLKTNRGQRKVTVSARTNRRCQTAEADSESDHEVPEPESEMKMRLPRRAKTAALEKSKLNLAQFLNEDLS
inactive: [1] -0.029 | [2] 0 | [3] -0.074 | [4] -0.028 | [5] -0.007 | [6] -0.094 | [7] -0.011 | [8] 0.026 | [9] -0.035 | [10] 0.011

NFKBIE (UniProt O00221)
Sequence of UniProt O00221 (O00221 whole entry, looked up): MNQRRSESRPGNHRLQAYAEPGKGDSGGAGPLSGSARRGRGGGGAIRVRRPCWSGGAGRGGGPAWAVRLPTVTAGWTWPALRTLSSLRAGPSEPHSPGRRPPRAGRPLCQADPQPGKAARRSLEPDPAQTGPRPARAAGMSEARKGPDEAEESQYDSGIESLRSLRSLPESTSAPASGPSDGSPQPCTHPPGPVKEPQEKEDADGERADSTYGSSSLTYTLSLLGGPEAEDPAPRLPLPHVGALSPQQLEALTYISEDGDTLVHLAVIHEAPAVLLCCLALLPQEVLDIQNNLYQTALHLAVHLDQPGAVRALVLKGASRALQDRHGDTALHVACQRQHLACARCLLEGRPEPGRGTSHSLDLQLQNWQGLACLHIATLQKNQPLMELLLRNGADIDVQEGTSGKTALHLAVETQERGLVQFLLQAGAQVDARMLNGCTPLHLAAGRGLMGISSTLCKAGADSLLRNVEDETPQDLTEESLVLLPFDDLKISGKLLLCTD
inactive: [1] 0.03 | [2] 0.002 | [3] -0.027 | [4] 0.066 | [5] 0.03 | [6] -0.02 | [7] 0.07 | [8] 0.031 | [9] 0.012 | [10] 0.096

NONO (UniProt Q15233)
Sequence of UniProt Q15233 (Q15233 whole entry, looked up): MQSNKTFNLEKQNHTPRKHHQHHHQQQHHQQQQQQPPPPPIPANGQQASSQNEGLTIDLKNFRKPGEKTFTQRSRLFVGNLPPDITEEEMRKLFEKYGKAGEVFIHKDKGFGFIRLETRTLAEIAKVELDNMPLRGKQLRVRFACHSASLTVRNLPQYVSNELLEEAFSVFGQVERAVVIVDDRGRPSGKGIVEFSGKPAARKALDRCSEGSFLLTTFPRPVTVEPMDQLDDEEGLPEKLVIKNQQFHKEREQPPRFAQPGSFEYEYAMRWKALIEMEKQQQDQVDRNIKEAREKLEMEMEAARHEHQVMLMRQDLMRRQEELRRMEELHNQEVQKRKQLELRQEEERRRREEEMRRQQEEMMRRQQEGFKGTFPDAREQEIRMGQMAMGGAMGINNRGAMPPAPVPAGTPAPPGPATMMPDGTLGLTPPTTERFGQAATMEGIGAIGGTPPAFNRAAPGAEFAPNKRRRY
inactive: [1] -0.004 | [2] 0.001 | [3] 0.011 | [4] 0.071 | [5] -0.01 | [6] -0.06 | [7] 0.028 | [8] -0.014 | [9] -0.033 | [10] -0.04

PANK1 (UniProt Q8TE04)
Sequence of UniProt Q8TE04 (Q8TE04 whole entry, looked up): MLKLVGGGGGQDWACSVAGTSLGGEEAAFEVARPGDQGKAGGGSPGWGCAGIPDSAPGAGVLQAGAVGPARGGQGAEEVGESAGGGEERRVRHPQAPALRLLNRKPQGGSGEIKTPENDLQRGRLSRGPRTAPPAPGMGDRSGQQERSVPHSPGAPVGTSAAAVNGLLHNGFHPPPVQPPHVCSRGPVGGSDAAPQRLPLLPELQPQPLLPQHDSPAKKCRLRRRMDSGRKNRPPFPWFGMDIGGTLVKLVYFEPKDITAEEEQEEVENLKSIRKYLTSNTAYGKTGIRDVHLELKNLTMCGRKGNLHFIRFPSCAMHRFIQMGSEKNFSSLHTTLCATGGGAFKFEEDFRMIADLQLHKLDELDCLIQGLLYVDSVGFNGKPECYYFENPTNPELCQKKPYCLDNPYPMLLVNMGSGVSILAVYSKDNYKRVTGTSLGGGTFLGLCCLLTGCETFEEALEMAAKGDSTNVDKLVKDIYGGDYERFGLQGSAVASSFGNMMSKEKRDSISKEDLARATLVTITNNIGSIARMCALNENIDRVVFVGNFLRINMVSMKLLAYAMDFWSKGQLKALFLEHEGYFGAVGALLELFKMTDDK
active: [6] -0.31
inactive: [1] -0.008 | [2] 0.151 | [3] -0.018 | [4] 0.106 | [5] 0.099 | [7] 0.069 | [8] 0.041 | [9] -0.062 | [10] -0.253

NDUFS1 isoform 2 (UniProt P28331)
Sequence of UniProt P28331 (P28331 whole entry, looked up): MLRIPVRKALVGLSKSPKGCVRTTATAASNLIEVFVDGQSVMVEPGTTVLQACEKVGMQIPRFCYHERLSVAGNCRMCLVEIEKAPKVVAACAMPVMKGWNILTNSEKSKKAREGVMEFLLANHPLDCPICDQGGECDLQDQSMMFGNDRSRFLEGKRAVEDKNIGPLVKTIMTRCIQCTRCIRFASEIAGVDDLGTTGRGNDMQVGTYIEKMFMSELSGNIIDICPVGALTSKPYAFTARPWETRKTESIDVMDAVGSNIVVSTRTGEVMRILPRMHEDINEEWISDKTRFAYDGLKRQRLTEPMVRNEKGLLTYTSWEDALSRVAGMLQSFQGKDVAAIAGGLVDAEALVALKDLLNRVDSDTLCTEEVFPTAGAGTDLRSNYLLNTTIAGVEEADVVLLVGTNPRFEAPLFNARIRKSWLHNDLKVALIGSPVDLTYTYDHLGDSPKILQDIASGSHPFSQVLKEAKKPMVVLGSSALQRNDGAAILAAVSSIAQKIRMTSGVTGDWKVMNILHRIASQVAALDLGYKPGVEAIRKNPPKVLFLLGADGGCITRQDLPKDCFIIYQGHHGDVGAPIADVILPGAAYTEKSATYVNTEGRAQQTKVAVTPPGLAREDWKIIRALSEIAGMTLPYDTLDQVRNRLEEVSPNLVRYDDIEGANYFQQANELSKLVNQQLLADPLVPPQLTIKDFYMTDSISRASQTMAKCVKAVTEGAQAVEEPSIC
inactive: [1] 0.023 | [2] -0.014 | [3] 0.034 | [4] 0.009 | [5] -0.01 | [6] -0.006 | [7] 0.03 | [8] 0.024 | [9] -0.013 | [10] -0.006

NCOR2 (UniProt C9J0Q5)
inactive: [1] 0.063 | [2] -0.028 | [3] 0.116 | [4] 0.018 | [5] -0.014 | [6] -0.055 | [7] 0.011 | [8] -0.052 | [9] 0.079 | [10] -0.07

PAGE4 (UniProt O60829)
Sequence of UniProt O60829 (O60829 whole entry, looked up): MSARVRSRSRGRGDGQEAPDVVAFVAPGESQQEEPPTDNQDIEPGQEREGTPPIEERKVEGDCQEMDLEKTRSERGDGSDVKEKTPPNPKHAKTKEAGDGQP
active: [4] 0.344
inactive: [1] -0.012 | [2] -0.05 | [3] -0.028 | [5] 0.091 | [6] -0.102 | [7] -0.023 | [8] 0.11 | [9] -0.004 | [10] -0.134

NEDD8 (UniProt Q15843)
Sequence of UniProt Q15843 (Q15843 whole entry, looked up): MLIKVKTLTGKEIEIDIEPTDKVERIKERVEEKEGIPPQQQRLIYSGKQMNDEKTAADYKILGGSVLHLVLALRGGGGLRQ
inactive: [1] 0.04 | [2] 0.028 | [3] 0.041 | [4] 0.19 | [5] 0.019 | [6] -0.062 | [7] 0.06 | [8] -0.049 | [9] -0.117 | [10] -0.107
